The source of these data is PubChem BioAssay AID605 (National Center for Advancing Translational Sciences (NCATS), 2007).

Out of some 71,000 compounds screened, about 35 (0.05%) were called active. Calls come from the whole dose curve; as a rule, active = well fitted curve in the direction sought with a large enough effect; inconclusive = small, poorly fitted or top-dose-only effect, or effect the other way; inactive = flat fitted curve, though single readings scatter. These entries were drawn from the full list.

This assay deals with tRNA threonylcarbamoyladenosine biosynthesis protein TsaE (Escherichia coli (strain K12)) (UniProt P0AF67). The assay is described as follows: qHTS Assay for Inhibitors of YjeE. As to conditions: purified YjeE enzyme, qHTS inhibition assay. The protocol: NIH Molecular Libraries Screening Centers Network [MLSCN]
NIH Chemical Genomics Center [NCGC]
Assay Provider: Eric Brown, McMaster University
YjeE is an essential E.coli protein of unknown function that binds adenosine diphosphate (ADP). A complex of YjeE and BODIPY Texas Red-labeled ADP probe (Invitrogen, catalog number A22359) is incubated with library members. Inhibitors of YjeE-ADP binding are detected by a decrease in the fluorescence polarization (FP) of the fluorophore. Purified YjeE was supplied by Chand Mangat and Eric Brown, McMaster University.
NCGC Assay Protocol Summary:
2 uM probe/10 uM YjeE in columns 1, 2, 5-48. Titration of ADP control (from 40 mM, then 1:2) pin-transferred to top half of column 2. Column 1 and bottom half of column 2 are neutral.
Two and a half uL of reagents were dispensed to 1536-well Greiner black plates. Compounds and controls (20 nL) were transferred via Kalypsys PinTool. The plates were incubated for 15 min at room temperature, and then read on ViewLux (Perkin-Elmer) High-throughput CCD imager using BODIPY polarization filter set and 30 seconds exposure time. During dispense, reagent bottle was kept submerged into 4 deg C water bath and all liquid lines were covered with aluminum foil to minimize probe and protein degradation.
Keywords: NIH Roadmap, MLSCN, MLI, MLSMR, qHTS, NCGC, YjeE
As for `Oc1ccc(O)c2c(O)cccc12`, the result was inactive. For `Cc1ccc(S(=O)(=O)NC(=O)N2CCCC(C)(C)C2)cc1` the value was “inactive”; for `C=CCOC(=O)COCCC(C)C`, “inactive”.

With `CCC1=C/C(=C\c2ccc3c(c2)OCO3)C(=O)S1`, the compound was classed as inactive. Consider `COC(=O)N1CCC[C@@]2(CCN(C(=O)NC(C)C)C2)C1`, for which the result was inactive. Next, `O=S(=O)(NCc1ccccc1Cl)c1cnc[nH]1`: “inactive”. Consider `CCCCn1c(SCC(=O)N2CCC(C(=O)OCC)CC2)nc2cc(S(N)(=O)=O)ccc21`, for which the call was inactive.

In the case of `CCCC(Cl)CCCC(Cl)CCC(Cl)CCC(Cl)CCC(Cl)CCCC(Cl)CCC` (stereo not given), the call was inactive. Turning to `Nc1ccccc1N`, the outcome was inactive. Turning to `N[C@@H](C(=O)O)c1ccc(P(=O)(O)O)cc1`, the compound was classed as inactive.

With `CC(=O)OC(C(=O)NCCc1ccccc1)c1cccnc1` (stereo not given), the call was inactive. `COCc1[nH]nc2c1C(C1C=CCCC1)C(C#N)=C(N)O2` (stereo not given): the compound was classed as inactive.

With `O=C(c1csnn1)N1CCC[C@@]2(CCN(Cc3nccs3)C2)C1`, the result was inactive. For the compound `COc1cc(Cl)c(C)cc1NC(=O)CSc1nnc(-c2ccco2)n1CC(C)C`, the result was inactive.

In the case of `O=C(Nc1cccc(F)c1)N1CC2(CCN(C(=O)c3csnn3)CC2)C1`, the compound was classed as inactive. For the compound `Cc1cccc(CNc2cc(-c3ccccc3Cl)ncn2)c1`, the compound was classed as inactive.

Consider `COC(=O)[C@@H]1[C@H]2C[C@H]3c4[nH]c5cc(OC)ccc5c4CCN3C[C@@H]2C[C@@H](OC(=O)c2cc(OC)c(OC)c(OC)c2)[C@@H]1OC`, for which the compound was called inactive. Regarding `CCOc1ccccc1NC(=O)C1CCN(S(=O)(=O)c2c(C)nn(C)c2C)CC1`, the result was inactive. Consider `C=CCN1C(=O)C(O)(CC(=O)c2ccc(Cl)cc2)c2ccccc21` (stereo not given), for which the compound was classed as inactive. Next, `CS(=O)(=O)N1CCCC(C(=O)N2CCOCC2)C1` (stereo not given): “inactive”. With `Clc1ccccc1-c1cc(NCCN2CCOCC2)ncn1`, the result was inactive. For `CCc1cc2c(=O)c(-c3ccon3)c(N)oc2cc1OC`, the outcome was inactive. With `CCn1c(SCC(=O)Nc2cc(C)ccc2C)nnc1-c1cnccn1`, the result was inactive.

In the case of `CC1=C(C(=O)OCc2ccccc2)C(c2ccc(C(F)(F)F)cc2)NC(=O)N1CCCCCC(=O)O` (stereo not given), the compound was called inactive. Take `COC(=O)[C@@]1(C)C=C[C@@H](Cc2ccccc2)N1C(C)=O`: the outcome was inactive.

Take `O=C(Cn1cc(C(=O)c2cccs2)c2ccccc21)NCc1cccs1`: the outcome was inactive. Turning to `O=C(c1cnccn1)N1CCC[C@@]2(CCN(Cc3ccncc3)C2)C1`, the compound was called inactive. For the compound `COC(=O)CCCCCN1C(=O)NC(c2ccc(-c3ccccc3)cc2)C(C(=O)OCc2ccccc2)=C1C` (stereo not given), the call was inactive. Next, `Cc1ccc(Br)cc1`: “inactive”. Consider `O=C1CC(N2CCN(C(c3ccccc3)c3ccccc3)CC2)C(=O)N1` (stereo not given), for which the result was inactive. For `CCOc1ccc(C(=O)N(Cc2ccc(N(C)C)cc2)C2CCS(=O)(=O)C2)cc1` (stereo not given), the call was inactive. Turning to `C/C(=C\C(=O)c1ccccc1)Nc1cccc(O)c1`, the result was inactive. Next, `Cc1cc2nc3c(=O)[nH]c(=O)nc-3n(C[C@H](O)[C@H](O)[C@H](O)CO)c2cc1C`: “inactive”. For `O=C(O)c1ccc(C(=O)c2ccccc2C(=O)O)cc1C(=O)O` the value was “inactive”. Turning to `Cc1ccc(-c2c3c(=O)n(C)c(=O)n(C)c3cn2-n2cnnc2)cc1`, the result was inactive. For `C=CC(=O)OCCOCCOCCOCCOC(=O)C=C` the value was “inactive”; for `CCOc1ccc2c(c1)cc(CN(C(=O)CC)C1CCCCC1)c1nnnn12`, “inactive”. For `Cc1nc2cnc(N3CCNCC3)nc2n(Cc2ccc(F)cc2)c1=O` the value was “inactive”; for `COc1ccc2c(=O)cc(-c3ccccc3)oc2c1O`, “inactive”. For the compound `C=CCn1c(SCc2csc(C)n2)nc2scc(-c3ccc(C)o3)c2c1=O`, the outcome was inactive. Take `C=CC(=C)CCC=C(C)C`: the compound was called inactive.

For the compound `Cc1ccc(NC(=O)N2CCC(C(=O)NCc3ccc(F)cc3)CC2)cc1`, the call was inactive. In the case of `O=C(NCc1ccccc1)[C@H]1C[C@@H]1[C@H](NP(=O)(c1ccccc1)c1ccccc1)c1ccccc1`, the compound was called inactive. As to `O=C1C(c2[nH]c3ccccc3c2O)=Nc2ccccc21`, the compound was called inactive.

For the compound `COc1c(C)c2c(c(O)c1C/C=C(\C)CCC(=O)O)C(=O)OC2`, the result was inactive. As for `Fc1ccc2nc(-c3ccccc3)nc(SCc3nnc(-c4ccccc4)o3)c2c1`, the compound was classed as inactive.

Regarding `Cc1cc(Cl)ccc1OCC(=O)Oc1c(Cl)c(Cl)c(Cl)c(Cl)c1Cl`, the call was inactive.

For the compound `CCN(CC)CCCCn1c(-c2ccccc2)nc2c(N3CCOCC3)nc(C)nc21`, the outcome was inactive.

As for `CCNC(=O)CCc1nc(-c2ccc(C(C)(C)C)cc2)no1`, the call was inactive. For `c1cncc(CNc2ccnc(-c3ccc4c(c3)OCO4)n2)c1`, the result was inactive. In the case of `Cc1cc(C)c2c(c1)c(C)cc1nnc(SCC(=O)NCc3ccco3)n12`, the result was inactive.

Take `Cc1ccc(-c2noc(-c3ccccc3C(=O)NCC3CCCO3)n2)cc1` (stereo not given): the outcome was inactive. Next, `c1ccc2c(c1)-c1ccccc1C2N1CC2CCC(CC2)C1`: “inactive”. Next, `CCC(=O)Nc1ccc(C(=O)Nc2ccc3c(c2)C(=O)N(CC2CCCO2)C3=O)cc1` (stereo not given): “inactive”; `CSCC[C@H](NC(=O)NCc1cccs1)C(=O)O`: “inactive”; `Cc1cccn2c(=O)c3cc(C(=O)N4COCC4(C)C)n(C)c3nc12`: “inactive”.

Turning to `CCC[C@@H]1C[C@@]1(CCC)[C@@H](NC(=O)c1ccccc1)c1ccc(C(=O)OC)cc1`, the result was inactive. For `Cc1nc(CNS(=O)(=O)c2ccc(Oc3ccccc3)cc2)cs1`, the call was inactive.

With `O=C(c1csnn1)N1CCC2(CCN(Cc3nccs3)CC2)CC1`, the compound was called inactive. `CC1(C)CCCC2=C1CC1C(=O)N(c3ccccc3)C(=O)C1C2` (stereo not given): the compound was classed as inactive. For `COc1ccc(-c2cc(C(=O)NC(C(=O)O)C(C)C)c(C)o2)cc1OC` (stereo not given), the compound was called inactive. Take `Cc1ccc(-c2nnn(CC(=O)N(CCO)C(C(=O)NC(C)(C)C)c3ccncc3)n2)cc1` (stereo not given): the compound was called inactive. As to `Cc1ccc(NC(=O)CCNS(=O)(=O)c2ccc3c(c2)oc(=O)n3C)cc1C`, the compound was classed as inactive. Take `CCC/C=C(\CCC)C(NC(=O)Cc1ccccc1)c1ccc(C(=O)OC)cc1` (stereo not given): the call was inactive.

As to `O=C1CC(c2cccc(Br)c2)C2=C(CCCC2=O)N1` (stereo not given), the result was inactive. As to `COc1ccc(-c2nc3cnc(Oc4ccccc4)nc3n(Cc3cccs3)c2=O)cc1`, the compound was classed as inactive. With `Oc1c(CN2CCOCC2)ccc(CN2CCOCC2)c1O`, the compound was classed as inactive. In the case of `CC(=O)CSc1nnc(CSc2ncccn2)n1C1CCCCC1`, the outcome was inactive.

`CCN1CCN(C(=O)CN(C)S(=O)(=O)c2ccc(OC)cc2)CC1`: the compound was called inactive. As for `CCOc1ccc(S(=O)(=O)n2ccnc2)c2ccccc12`, the outcome was inactive. With `CCc1ccc(Nc2ncc3c(n2)CC(c2ccco2)CC3=O)cc1` (stereo not given), the outcome was inactive.

Consider `COc1ccc(CN(C(=O)c2cccs2)c2nccs2)cc1OC`, for which the result was inactive.

Regarding `Cc1ccc(C(=O)CS(C)(=O)=O)cc1`, the call was inactive.

With `CC(C)C(=O)N1CCN(CCN=CC2=C(O)CC(c3ccco3)CC2=O)CC1` (stereo not given), the compound was called inactive. For `COc1cccc(N2CCN(C(=O)C3CCCN(S(=O)(=O)c4cnc[nH]4)C3)CC2)c1` (stereo not given) the value was “inactive”; for `O=C(Nc1c(C(=O)N2CCCCC2)cnn1-c1ccccc1)c1ccco1`, “inactive”; for `COc1ncc2nc(-c3ccc(Cl)cc3)c(=O)n(-c3ccccc3)c2n1`, “inactive”.

Consider `COc1cc2[nH]c(=S)n(Cc3ccc(C)o3)c(=O)c2cc1OC`, for which the outcome was inactive. For `CCC(C)(C)N=C(NC#N)Nc1cccnc1`, the compound was called inactive. Regarding `C[C@@H](Nc1nc(-c2ccccc2)nc2c1oc1ccccc12)C(=O)O`, the compound was called inactive. Regarding `Cc1ccc(N(CC(O)CN2CCCC2)S(=O)(=O)c2ccccc2)cc1` (stereo not given), the compound was called inactive. For the compound `COc1ccc(N2C(=O)CC(N3CCC(C(N)=O)CC3)C2=O)cc1` (stereo not given), the compound was classed as inactive.

Regarding `CCCCCCn1c(CN2CCCC(C)C2)nc2c1c(=O)n(C)c(=O)n2C` (stereo not given), the call was inactive. With `O=NO`, the outcome was inactive. With `Cc1ccc(S(=O)(=O)NC(=O)NN2C[C@H]3CCC[C@@H]3C2)cc1`, the result was inactive. On to `CCCn1c(=O)c(-c2ccccc2)c(O)c2ccccc21`, for which the call was inactive. With `CC(C)CC1(C(=O)NCc2ccccn2)C=CCN1C(=O)c1ccccc1` (stereo not given), the outcome was inactive. For the compound `COCCOC(=O)C1=C(C)Nc2nc(C)nn2C1c1ccccc1` (stereo not given), the call was inactive.

For `CCCC(=O)Nc1nnc(CC(=O)OCC)s1`, the call was inactive. Take `O=C(O)[C@@H](S)[C@H](S)C(=O)O`: the result was inactive.
